Compound activity deposited in PubChem by National Center for Advancing Translational Sciences (NCATS).
PI5P4K alpha inh – qHTS for Inhibitors of phosphatidylinositol 5-phosphate 4-kinase (PI5P4K); Phosphatidylinositol 5-phosphate 4-kinase type-2 alpha (Homo sapiens), P48426; PI5P4Kalpha enzyme, ADP-Glo luminescence, 60 min; active compounds read low; max response, %; actives 1.2% (n = 330,000); AID 652105, 2013; active = max response of -50% or lower; inconclusive = between -30% and -50%; inactive = -30% or higher; note: value at the top dose of about 77 µM; % is set by controls: 0 for no effect and ±100 for the full control effect
Target sequence (P48426 whole entry, looked up): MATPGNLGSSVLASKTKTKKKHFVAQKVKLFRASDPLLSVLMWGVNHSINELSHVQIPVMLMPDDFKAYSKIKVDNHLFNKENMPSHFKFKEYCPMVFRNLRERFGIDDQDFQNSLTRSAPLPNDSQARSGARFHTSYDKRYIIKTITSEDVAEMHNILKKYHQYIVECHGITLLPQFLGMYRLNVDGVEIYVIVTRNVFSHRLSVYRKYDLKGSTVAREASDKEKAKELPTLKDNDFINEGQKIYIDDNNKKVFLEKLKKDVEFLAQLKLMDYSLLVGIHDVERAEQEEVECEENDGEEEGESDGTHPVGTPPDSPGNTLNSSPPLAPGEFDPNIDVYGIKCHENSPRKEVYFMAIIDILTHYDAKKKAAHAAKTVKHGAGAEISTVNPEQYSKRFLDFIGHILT
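PI5P4Kalpha ADP-Glo assay; 5 microM ATP final; 60 min RT reaction; HEPES pH 7.4/EGTA/CHAPS, 5% DMSO; controls lacking substrate or enzyme; luminescent end-point.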
HP1b chromo inh – HTS for Inhibitors of HP1-beta Chromodomain Interactions with Methylated Histone Tails | Chromobox protein homolog 1 (Homo sapiens), P83916 | AlphaScreen HP1-beta / biotin-H3K9me3 peptide binding | Potency, µM (doses to about 114 µM), for the others: at the highest dose activity change, negative = inhibition, most hits filed as inhibitors | actives 0.56% (n = 390,000); note: potency is the fitted concentration of half-maximal effect; nearly all actives have a fitted effect of over 70% in size
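Compound inhibition of the preformed complex between 50 nM HP1-beta and 50 nM biotinylated H3K9me3 peptide was read by AlphaScreen. Buffer was PBS pH 7.4 with 0.01% Tween-20. Incubations ran 30 min at room temperature, with 10 ug/mL donor/acceptor beads.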
BAZ2B inh – qHTS Assay for Inhibitors of BAZ2B; Bromodomain adjacent to zinc finger domain protein 2B (Homo sapiens), Q9UIF8; AlphaScreen BAZ2B-H3K14Ac peptide displacement; Potency, µM (series often up to 114 µM), without a hit: top-dose activity change, negative = inhibition, usual class: inhibitors; actives 4.4% (n = 360,000); AID 504333, 2011; note: potency is the fitted concentration of half-maximal effect; % is set by controls: 0 for no effect and ±100 for the full control effect; nearly all actives have a fitted effect of over 60% in size
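Protein-peptide AlphaScreen: BAZ2B 50 nM, b-H3K14Ac 50 nM, 1x PBS pH 7.4 + 0.01% Tween-20. Preincubation 30 min RT; cpd 30 min RT (top 110 uM); beads 20 min RT, light-protected.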
G9a block – qHTS Assay for Inhibitors of Histone Lysine Methyltransferase G9a. G9a H3K9 monomethylation, AlphaScreen, 2 h. Potency, µM (titrated, usually from 102 µM), for inactives: top-dose activity, negative = inhibition, most hits filed as inhibitors. actives 8.8% (n = 350,000); note: potency is the fitted concentration of half-maximal effect; % is set by controls: 0 for no effect and ±100 for the full control effect; nearly all actives have a fitted effect of over 75% in size
Target sequence (Q96KQ7 913-1193 limits assumed): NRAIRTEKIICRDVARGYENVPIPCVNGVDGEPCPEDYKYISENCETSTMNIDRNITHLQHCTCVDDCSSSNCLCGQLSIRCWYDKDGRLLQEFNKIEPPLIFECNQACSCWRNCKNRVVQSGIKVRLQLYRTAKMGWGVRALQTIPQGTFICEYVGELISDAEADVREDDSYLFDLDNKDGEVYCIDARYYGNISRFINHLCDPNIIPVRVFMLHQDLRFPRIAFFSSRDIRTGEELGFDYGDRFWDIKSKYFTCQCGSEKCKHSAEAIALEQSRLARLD
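G9a (20 nM) was preincubated 15 min with compound, then reacted 2 h at room temperature with 500 nM biotin-H3K9 peptide and 20 µM SAM. Monomethyl-H3K9 detected by AlphaScreen using anti-H3K9me1 antibody.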
PLK1 PBD block – qHTS for Inhibitors of PLK1-PDB (polo-like kinase 1 - polo-box domain): Primary Screen. Serine/threonine-protein kinase PLK1 (Homo sapiens), P53350. AID 720504, 2013. Plk1 PBD binding of FITC phosphopeptide, fluorescence polarization. actives 2.8% (n = 360,000). Potency, µM, for inactives: max response, negative = inhibition, actives largely listed as inhibitors; note: potency is the fitted concentration of half-maximal effect; series mostly up to about 57 µM; % is set by controls: 0 for no effect and ±100 for the full control effect; nearly all actives have a fitted effect of over 65% in size
JMJD2A Tudor inh – qHTS Assay for Inhibitors of JMJD2A-Tudor Domain; AlphaScreen JMJD2A-Tudor / H3K4me3 peptide binding; Lysine-specific demethylase 4A (Homo sapiens), O75164; actives 4.4% (n = 390,000); Potency, µM (series often up to 114 µM), for the others: top-dose activity change, negative = inhibition, hits mostly inhibitors; AID 504339, 2011; note: potency is the fitted concentration of half-maximal effect; % is set by controls: 0 for no effect and ±100 for the full control effect; nearly all actives have a fitted effect of over 50% in size
* = called active by the depositor; ? = inconclusive; . = not tested or not shown; [ ] = dose if it differs, or a comment. Rows were chosen to be rich in hits. Some 12% of all compounds tested hit in one or more screens of this group. Unless noted, calls come from the whole dose curve; as a rule, active = well fitted curve in the direction sought with a large enough effect; inconclusive = small, poorly fitted or top-dose-only effect, or another doubt; inactive = no such curve, though single readings can be large; an effect the other way counts as inactive or inconclusive.

SMILES | PI5P4K alpha inh | HP1b chromo inh | BAZ2B inh | G9a block | PLK1 PBD block | JMJD2A Tudor inh
S=C(NCCc1c[nH]c2ccccc12)NC1CCCC1 | 0 | 48% | ? | -38% | -2% | -10%
Cc1[nH]c(=O)[nH]c(=O)c1S(=O)(=O)N1CCC(C(=O)NC(C)c2ccccc2)CC1 (stereo not drawn) | -4 | 15% | 7% | 7% | 34µM* | ?
CC(=O)Nc1ccc2c(c1)C(=Nc1ccccc1)c1ccccc1-2 | -2 | -26%[57 µM] | . | . | -6% | 35µM*
CN(C)c1ccc(-c2csc(C(O)c3ccccc3)n2)cc1 (stereo not drawn) | 0 | . | . | . | -15% | .
O=C(CSc1ncn[nH]1)NNC(=O)c1ccccc1 | 4 | 37% | 5% | 9%[0.501 µM] | 6% | 7.9µM*
Cc1nc(C)c(-c2ccc(SCC(=O)Nc3cccc(F)c3)nn2)s1 | -11 | 38% | -16% | 22µM* | ? | ?
CC1=C(C(=O)Nc2c(C)cc(C)cc2C)C2(CCN(C(C)C)CC2)OC1=O | . | 37% | -12% | -21%[59 µM] | . | 2%
O=C(CC1C(=O)NCCN1Cc1ccc(F)cc1Cl)NCc1ccon1 (stereo not drawn) | 3 | 43% | -16% | 32µM* | -13% | -10%
O=C(CN1C(=O)S/C(=C/c2ccccn2)C1=O)N1CCOCC1 | -4 | 13% | -24% | 2% | -5% | -6%
COC(=O)Nc1ccc(OCc2ccccc2)cc1 | . | 15% | 4% | -16%[12.7 µM] | -8% | 6%
Cc1ccc(C(=O)OCC(=O)c2ccc(CC(=O)N3CCOCC3)s2)cc1C | ? | 19% | 50µM* | ? | -3% | ?
CC1CN(CCOc2ccc(Cl)cc2Cl)CC(C)O1 (stereo not drawn) | -1 | ? | -37% | ? | 0% | 8.9µM*
Cc1ccc(CNC(=O)c2ccc(N3CCc4ccccc43)c([N+](=O)[O-])c2)cc1 | 1 | 32µM* | 10µM* | 8.9µM* | -7% | 8.9µM*
N#Cc1ccc(C(=O)N2CCCCC2c2cc(C(=O)Nc3ccc4c(c3)OCO4)no2)cc1 (stereo not drawn) | 0 | . | . | . | 3% | .
Cc1ccc(S(=O)(=O)c2c(N)n(CCC(C)C)c3nc4ccccc4nc23)cc1 | 0 | 76% | 4% | -13% | -17% | 1%
O=[N+]([O-])c1cc(-c2ncccn2)c([N+](=O)[O-])s1 | ? | 20% | ? | 28µM* | 2.7µM* | -24%
Cc1[nH]c2ccc(F)cc2c1CCN(Cc1cccnc1)C(=S)Nc1cccc(F)c1 | -7 | 0% | 32µM* | ? | -1% | ?
COc1ccc2ccccc2c1C1CC(=O)N2CN(C)CSC2=C1C#N (stereo not drawn) | -84* | ? | ? | 1.6µM* | 7.5µM* | 28µM*
COc1cc(/C=N/N=C2/C(=O)Nc3ccccc32)ccc1O | -17 | -36% | ? | ? | -3% | ?
CCOC(=O)N1CCc2c(sc3c2c(=O)n(CCc2ccccc2)c(=O)n3Cc2ccc(C)cc2C)C1 | . | 26% | -29% | -29%[59 µM] | . | -7%
C[N+]1(CCCCCCC(=O)/C=N/O)CCCCCC1 | . | 22% | -28% | 14µM* | -2% | -6%
COc1ccc(-c2cc(C)no2)cc1S(=O)(=O)Nc1cccc(CN2CCCC2)c1 | -13 | 41% | -12% | . | -18% | -22%
CC(C)CCNCC(=O)NC(c1ccccc1)c1ccccc1 | -5 | 13% | 56µM* | 5.6µM* | -3% | 32µM*
FC(F)(F)c1ccc(/C=N/N2CCN(Cc3cccc4ccccc34)CC2)cc1 | 0 | -2% | -30%[57.1 µM] | -12% | 2% | -20%[57.1 µM]
CC(=O)Nc1ccc(N(C(=O)c2ccccn2)C(C(=O)NC2CCCCC2)c2ccc(F)cc2)cc1 (stereo not drawn) | -5 | -2% | 0% | 11% | -19% | 4%
SMILES | PI5P4K alpha inh | HP1b chromo inh | BAZ2B inh | G9a block | PLK1 PBD block | JMJD2A Tudor inh
COC(=O)c1cccc2c1-c1ccccc1/C2=N\NC(N)=O | 5 | -3% | -7% | -8%[2.33 µM] | -11% | -15%
COc1ccc(CN2C(=O)C(CC(=O)NCCCCc3ccccc3)CC(C(=O)N(C)C)=C2C)cc1 (stereo not drawn) | -2 | . | . | . | -1% | .
CC(C)C[C@H](NC(=O)c1[nH]cnc1C(=O)N[C@@H](C)C(=O)OCc1ccccc1)C(=O)OCc1ccccc1 | 8 | 37% | . | . | -9% | -31%
COc1cc(C)ccc1OCCCCN1CC(C)OC(C)C1 (stereo not drawn) | -6 | ? | 50µM* | 8.9µM* | -10% | 35µM*
Cc1ccc(-c2csc(=Nc3ccccc3)n2Cc2ccc3c(c2)OCO3)cc1 | . | ? | 8.9µM* | 11µM* | . | 56µM*
COc1cc(/C=C/C(C)=O)cc(OC)c1OC | -2 | -16% | 3% | -2% | 30µM* | -10%[11.4 µM]
COc1ccc(C2C(C(C)=O)=C(O)C(=O)N2CCCn2ccnc2)cc1 (stereo not drawn) | . | 14% | ? | -1%[0.0925 µM] | -6% | 89µM*
CCN(CC)c1ccc(NC(=O)c2ccc(NC(=O)C3CCCO3)cc2)c(C)c1 (stereo not drawn) | . | -13% | -37% | 8.9µM* | 2% | -33%
Cc1cc(C)c(NC(=S)N(CCN2CCCCC2)Cc2ccco2)c(C)c1 | -1 | -3% | -33% | ? | 21µM* | -22%
CCOc1cc(CNc2ccc(N3CCN(C(C)=O)CC3)cc2)cc(Br)c1OC | -5 | ? | 32µM* | 28µM* | 7% | 35µM*
CCOC(=O)CCNC(C)C1COc2ccccc2O1 (stereo not drawn) | -23 | 2% | -100% | 2.2µM* | 30µM* | 2.8µM*
Oc1ccc(/C=N/N2CCN(Cc3ccccc3)CC2)cc1 | 0 | 2% | -11% | -3%[0.501 µM] | -13% | -26%
CCOC(=O)Nc1sc(C)c(C)c1C(N)=O | 5 | 32% | 11% | 40µM* | -8% | 1%
CC(C)NC(=O)c1cnc2sc(N3CCCCCC3)nn2c1=O | . | 1% | -11% | 10%[59 µM] | . | -2%
CN(C)c1ccc(CNC(=O)c2ccc(NC(=O)N3CCCCc4ccccc43)cc2)cc1 | . | 9% | 28µM* | ? | . | 35µM*
